Screening data from PubChem.
L3MBTL1 block = blocks human L3MBTL1. Q9Y468. AlphaScreen L3MBTL1–H3K9me1 peptide binding. Potency, µM (top dose mostly 57.1 µM), without a hit: at the highest dose activity, negative = inhibition, usual class: inhibitors. 230,000 compounds, 0.66% hits. AID 485360; note: potency is the fitted concentration of half-maximal effect; % is set by controls: 0 for no effect and ±100 for the full control effect; nearly all actives have a fitted effect of over 60% in size
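L3MBTL1 (50 nM) pre-complexed 30 min with biotinylated H3(1-15)K9me1 peptide (75 nM), then compounds added for 30 min at room temperature; AlphaScreen streptavidin donor/nickel chelate acceptor beads (10 ug/mL final) read after 30 min dark incubation.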
Pol eta inh-1 = DNA polymerase eta (human) inhibition. Q9Y253. recombinant Pol eta, fluorescent DNA replication assay. Potency, µM (highest dose often 114 µM), inactives show at the highest dose activity change, negative = inhibition, most hits filed as inhibitors. 390,000 compounds, 1.2% hits. AID 588591; note: potency is the fitted concentration of half-maximal effect; % is set by controls: 0 for no effect and ±100 for the full control effect
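Pol eta at 10 nM preincubated with compounds 15 min at room temperature; reaction started with fluorescent substrate (50 nM final) and read kinetically at 0 and 10 min.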
Pol kappa inh-1 = blocks human DNA polymerase kappa activity. Q9UBT6. purified Pol kappa, fluorescent DNA synthesis assay, 10 min. Potency, µM (top dose mostly 107 µM), for the others: at the top dose activity, negative = inhibition, most hits filed as inhibitors. 400,000 compounds, 0.53% hits. AID 588579; note: potency is the fitted concentration of half-maximal effect; % is set by controls: 0 for no effect and ±100 for the full control effect
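Readout: fluorescence, taken kinetically at 0 and 10 min. Conditions: 10 nM Pol kappa, 15 min RT compound preincubation, 50 nM substrate final. Controls: enzyme-free buffer wells.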
POLI inh = DNA polymerase iota (human) inhibition | Pol iota fluorescent replication assay, 10 min | Q9UNA4 | Potency, µM (series often up to 115 µM), inactives show at the top dose activity, negative = inhibition, most hits filed as inhibitors | 390,000 compounds, 1% hits; note: potency is the fitted concentration of half-maximal effect
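Pol iota at 10 nM preincubated 15 min with compounds at room temperature; reaction started with fluorescent substrate, 50 nM final. Fluorescence read kinetically at 0 and 10 min; buffer-only wells as negative control.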
Pol beta inh = inhibitors of human DNA polymerase beta; P06746; Pol beta primer extension/strand displacement, fluorescence kinetic; Potency, µM (doses to about 114 µM), inactives show at the top dose activity change, negative = inhibition, actives largely listed as inhibitors; 340,000 compounds, 1.3% hits; AID 485314; note: potency is the fitted concentration of half-maximal effect; % is set by controls: 0 for no effect and ±100 for the full control effect
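Enzyme-only controls used 10 nM Pol beta; buffer lacking enzyme served as negative control. Compound preincubated 15 min, then 50 nM substrate added; 0 and 10 min reads at room temperature.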
TbPGK inh = validation of Trypanosoma brucei phosphoglycerate kinase inhibitors; shares compounds with Pol kappa inh-1; TbPGK coupled GAPDH assay, Kinase-Glo luminescence; Potency, µM (top dose mostly 57.5 µM), for inactives: at the highest dose activity change, negative = inhibition, usual class: inhibitors; 500 compounds, 79% hits; AID 686980; note: potency is the fitted concentration of half-maximal effect; % is set by controls: 0 for no effect and ±100 for the full control effect; nearly all actives have a fitted effect of over 65% in size
Target sequence (P07378 whole entry, looked up): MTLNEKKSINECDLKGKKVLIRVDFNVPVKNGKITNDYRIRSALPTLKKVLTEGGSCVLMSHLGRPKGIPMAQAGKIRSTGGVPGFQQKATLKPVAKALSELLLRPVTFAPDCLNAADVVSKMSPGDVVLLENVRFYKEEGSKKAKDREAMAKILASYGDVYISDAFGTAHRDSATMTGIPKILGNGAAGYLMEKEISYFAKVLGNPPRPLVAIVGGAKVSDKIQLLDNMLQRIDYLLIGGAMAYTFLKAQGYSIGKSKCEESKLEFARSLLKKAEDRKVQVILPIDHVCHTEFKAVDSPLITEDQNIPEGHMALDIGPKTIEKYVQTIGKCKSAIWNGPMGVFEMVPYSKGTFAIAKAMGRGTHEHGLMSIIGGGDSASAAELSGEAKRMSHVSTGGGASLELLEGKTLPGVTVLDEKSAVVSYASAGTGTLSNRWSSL
POLI cherry-pick = Human Pol iota inhibitor confirmatory assay | shares compounds with Pol kappa inh-1 | Pol iota primer extension, TAMRA/BHQ fluorescence | Potency, µM, actives largely listed as inhibitors | 1,500 compounds, 77% hits; note: potency is the fitted concentration of half-maximal effect
GALK inh confirm = confirmation of human galactokinase (GALK) inhibitors; Potency, µM (highest dose often 115 µM), for inactives: at the top dose activity, negative = inhibition, actives largely listed as inhibitors; purified GALK, Kinase-Glo ATP depletion luminescence; shares compounds with Pol eta inh-1; AID 2015; 150 compounds, 70% hits
Redox cycling = generates H2O2 by redox cycling, flagging GALK artifacts; 150 compounds, 40% hits; Potency, µM (top dose mostly 115 µM), inactives show top-dose activity change, negative = H2O2 signal, actives largely listed as inhibitors; Phenol red-HRP H2O2 redox cycling, absorbance 600 nm; shares compounds with Pol eta inh-1
HEK293 viability = HEK-293 cytotoxicity, GALK inhibitor secondary. shares compounds with Pol eta inh-1. HEK-293 viability, ATP luminescence (CellTiter-Glo), 24/48 h. Potency, µM (top dose mostly 46.1 µM), without a hit: top-dose activity change, negative = cytotoxicity, hits mostly inhibitors. 170 compounds, 10% hits. AID 2547; note: potency is the fitted concentration of half-maximal effect; % is set by controls: 0 for no effect and ±100 for the full control effect
Pol kappa inh-2 = Pol kappa (human) inhibition, cherry-pick confirmation; shares compounds with Pol eta inh-1; purified Pol-kappa, fluorescent strand-displacement substrate; Potency, µM, most hits filed as inhibitors; 920 compounds, 76% hits; AID 720501; note: potency is the fitted concentration of half-maximal effect
Pol eta inh-2 = confirmation of human DNA polymerase eta inhibitors | shares compounds with Pol eta inh-1 | Pol eta primer extension, TAMRA/BHQ fluorescence, 10 min | Potency, µM, hits mostly inhibitors | 2,600 compounds, 64% hits | AID 720502; note: potency is the fitted concentration of half-maximal effect
The depositor's hits bear a star; ? = inconclusive; . = no result given; [ ] = dose if it differs, or a comment. In the library only some 2.4% were active in any assay of this set; here they are far more common. Calls come from the whole dose curve; as a rule, active = well fitted curve in the direction sought with a large enough effect; inconclusive = small, poorly fitted or top-dose-only effect, or another doubt; inactive = no such curve, though single readings can be large; an effect the other way counts as inactive or inconclusive.

SMILES | L3MBTL1 block | Pol eta inh-1 | Pol kappa inh-1 | POLI inh | Pol beta inh | POLI cherry-pick | Pol eta inh-2 | others
CCn1c(C)cc(C(=O)CSc2nnc(-c3ccco3)o2)c1C | 3% | -9% | -10% | -22% | . | . | .
O=C1NN(c2ccccc2)C(=O)/C1=C\c1ccc(-c2cc([N+](=O)[O-])ccc2O)o1 | ? | 20µM* | 40µM* | 16µM* | 10µM* | ? | 27*
COc1ccc(C2=CC3=C(Br)C(=O)C(C)(OC(=O)C4CCCC4)C(=O)C3=CO2)cc1 (configuration not stated) | . | 45µM* | 79µM* | 40µM* | 35µM* | . | . | TbPGK inh=9.2µM*
CCCC(=O)Nc1sc2c(c1C(=O)OC)C(C(=O)OC)CC2 (configuration not stated) | -3% | -6% | -3% | -2% | -1% | . | .
O=c1c2cc(N3CCOCC3)ccc2[nH]c(=S)n1Cc1ccc(Cl)cc1 | . | -6% | -4% | -6% | 2% | . | .
COc1cc(/C=C2/C(=O)NN(c3ccccc3)C2=O)cc(Br)c1O | . | -4% | -25% | -29% | 4% | . | .
O=S(=O)(NCc1cccs1)c1ccc(Br)s1 | . | . | . | . | 18% | . | . | GALK inh confirm=-9%;Redox cycling=0%;HEK293 viability=13%
Cc1ccccc1NC(=O)CN1C(=O)S/C(=C\c2cccn2-c2cccc(C(=O)O)c2)C1=O | ? | 3.5µM* | 25µM* | ? | -87% | 42* | 48*
CN(C)c1ccc2nc3c(=O)[nH]c(=O)nc-3n(CC(O)C(O)C(O)CO)c2c1 (configuration not stated) | . | ? | ? | 28µM* | 25µM* | 24* | 38* | Pol kappa inh-2=?
O=C(O)c1cccc2cccc(-c3c4ccc(=O)c(O)c-4oc4c(O)c(O)ccc34)c12 | . | -98% | 1.1µM* | 0.71µM* | . | 0.67* | 0.95* | TbPGK inh=0.33µM*
COc1ccccc1-c1nc2c(c(SCC(=O)Nc3ccc(C)c(C)c3)n1)Cc1c(CO)cnc(C)c1O2 | . | ? | -11% | -2% | 0% | ? | ?
Oc1ccc(-c2csc(-c3cccnc3)n2)cc1O | . | 25µM* | 32µM* | 28µM* | ? | 84* | ?
Cc1cccc(CNC(=O)c2ccc(Cn3c(=O)c4cccn4c4cccnc43)cc2)c1 | . | -10% | -17% | -5% | 0% | . | .
CC(Sc1cn(CCNC(=O)c2ccccc2F)c2ccccc12)c1ccccc1 (configuration not stated) | . | -24% | -11% | 10% | 0% | . | .
COC(=O)c1ccc(-c2ccc(C(c3c(C)[nH][nH]c3=O)c3c(C)[nH][nH]c3=O)o2)cc1 | . | 25µM* | ? | 3.5µM* | 20µM* | ? | 76*
O=C1NN(c2ccc(Cl)cc2)C(=O)/C1=C\c1ccc(-c2cccc(C(=O)O)c2)o1 | . | 4.5µM* | 20µM* | 8.9µM* | 10µM* | 21* | 17*
COC(=O)c1ccc(C2c3c(oc4cc(C)c(C)cc4c3=O)C(=O)N2c2ccccn2)cc1 (configuration not stated) | . | -2% | 4% | 4% | -9% | . | .
Cc1cc(C(=O)COC(=O)c2ccco2)c(C)n1Cc1ccco1 | . | ? | ? | ? | -13% | . | .
O=C(CN1C(=O)C2CCCCC2C1=O)Nc1nc(-c2ccccn2)cs1 (configuration not stated) | . | ? | -11% | -13% | 1% | . | .
COc1cccc2c1C(=O)c1c(O)c3c(c(O)c1C2=O)C[C@](O)(C(C)=O)C[C@H]3O[C@@H]1C[C@@H](N)[C@@H](O)[C@@H](C)O1 | -9% | 40µM* | 35µM* | 16µM* | . | 17* | 85* | Pol kappa inh-2=34*
O=C(N/N=C/c1cccc(F)c1)c1cc(-c2ccco2)nc2ccccc12 | 5.6µM* | 2.2µM* | 18µM* | ? | -102% | 8.4* | 13* | TbPGK inh=5.8µM*
O=C1C(=Cc2cccc(O)c2O)SC(=S)N1CCCN1CCOCC1 | . | 20µM* | . | . | . | ? | ?
CCOC(=O)[C@@H]1[C@H]2COc3cc(OC)ccc3[C@H]2N2C(=O)N(c3cccc(F)c3)C(=O)[C@]12C | -4% | -10% | -4% | 13% | . | . | .
Cc1cc(C)n2c(SCC(=O)N(CCC#N)c3ccc4c(c3)OCCO4)nnc2n1 | . | 20µM* | . | . | . | 27* | 48* | Pol kappa inh-2=17*
Cc1[nH][nH]c(=O)c1C(c1ccc(-c2cccc(C(=O)O)c2)o1)c1c(C)[nH][nH]c1=O | 25µM* | 13µM* | 89µM* | 2.2µM* | 20µM* | 67* | 30*
SMILES | L3MBTL1 block | Pol eta inh-1 | Pol kappa inh-1 | POLI inh | Pol beta inh | POLI cherry-pick | Pol eta inh-2 | others
COc1cc(NS(=O)(=O)c2ccc(NC(=S)NC(=O)c3sc4ccccc4c3Cl)cc2)nc(OC)n1 | ? | -11% | -5% | 20% | 29% | . | .
O=C(NCCCN1CCOCC1)c1cc(-c2ccco2)nc2ccccc12 | ? | 11µM* | 79µM* | 10µM* | . | 34* | 38* | Pol kappa inh-2=17*
O=C(N/N=C/c1ccc(-c2ccccc2C(=O)O)o1)c1cccs1 | 25µM* | 18µM* | 25µM* | 20µM* | 14µM* | ? | 60*
O=C1c2cccc(NCCNCCO)c2C(=O)c2cccc(NCCNCCO)c21 | . | 7.1µM* | 28µM* | 45µM* | . | 19* | . | Pol kappa inh-2=19*
O=C(NCc1ccc2c(c1)OCO2)c1cc2ncc(Br)cn2n1 | ? | 10µM* | -43% | 22µM* | 14µM* | ? | ?
CC(=O)Nc1ccc(S(=O)(=O)Nc2nc3n(n2)C(c2ccccc2)C=C(c2ccc(Cl)cc2)N3)cc1 (configuration not stated) | . | ? | 3%[60.1 µM] | -15% | -1% | . | ?
COC(=O)c1ccc2c(c1)C(C)(C)C(/C=C/c1ccc(OC)c(OC)c1OC)=[N+]2C | -1% | -3% | ? | ? | ? | . | .
COc1ccc(SCCN2CCN(CCc3ccccc3)CCC2=O)cc1 | . | . | 16% | ? | . | . | .
